The source made the active and inactive calls.

Consider nine molecules from PubChem BioAssay.

Test [1] can be described thus: small molecules captured by biotinylated probe aFSTL3 – biochemical, small-molecule microarray, fluorescence 635/667, stem cell growth factor project, primary screen (AID 1064).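 Further: measures binding of the biotinylated anti-FSTL3 antibody to printed compounds.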 Particulars: higher = more signal.
A short description of test [2]: binders from COS7 lysate, DM2A8 probe, primary screen, torsin A project, cell lysate, small-molecule microarray, fluorescence 635/667 (AID 1065). Conditions: higher = more signal, COS7 lysate expressing mutant human TOR1A.
Test [3] in a line: small molecules captured by biotinylated probe aFGF2 – biochemical, small-molecule microarray, fluorescence 635/667, stem cell growth factor project, primary screen (AID 1067).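 Further: measures binding of biotinylated aFGF2 protein to printed compounds on slides; z-score merges feature fluorescence and signal-to-noise across triplicate slides.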 Conditions: higher = more signal.
A short description of test [4]: small molecules captured by biotinylated probe aFGF10 – biochemical, small-molecule microarray, fluorescence 635/667, stem cell growth factor project, primary screen (AID 1071).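 Further: score merges 667 nm spot intensity and signal to noise from triplicate slides.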 Particulars: higher = more signal.
The target in test [5] is Neurogenic locus notch homolog protein 2 (Homo sapiens) (UniProt Q04721). Briefly: small molecules binding Notch2 protein – biochemical, small-molecule microarray, 635 nm fluorescence, stem cell growth factors, primary screen (AID 1073). Conditions: higher = more signal.
Chain of Neurogenic locus notch homolog protein 2 (Homo sapiens) (Q04721 whole entry, looked up, canonical isoform): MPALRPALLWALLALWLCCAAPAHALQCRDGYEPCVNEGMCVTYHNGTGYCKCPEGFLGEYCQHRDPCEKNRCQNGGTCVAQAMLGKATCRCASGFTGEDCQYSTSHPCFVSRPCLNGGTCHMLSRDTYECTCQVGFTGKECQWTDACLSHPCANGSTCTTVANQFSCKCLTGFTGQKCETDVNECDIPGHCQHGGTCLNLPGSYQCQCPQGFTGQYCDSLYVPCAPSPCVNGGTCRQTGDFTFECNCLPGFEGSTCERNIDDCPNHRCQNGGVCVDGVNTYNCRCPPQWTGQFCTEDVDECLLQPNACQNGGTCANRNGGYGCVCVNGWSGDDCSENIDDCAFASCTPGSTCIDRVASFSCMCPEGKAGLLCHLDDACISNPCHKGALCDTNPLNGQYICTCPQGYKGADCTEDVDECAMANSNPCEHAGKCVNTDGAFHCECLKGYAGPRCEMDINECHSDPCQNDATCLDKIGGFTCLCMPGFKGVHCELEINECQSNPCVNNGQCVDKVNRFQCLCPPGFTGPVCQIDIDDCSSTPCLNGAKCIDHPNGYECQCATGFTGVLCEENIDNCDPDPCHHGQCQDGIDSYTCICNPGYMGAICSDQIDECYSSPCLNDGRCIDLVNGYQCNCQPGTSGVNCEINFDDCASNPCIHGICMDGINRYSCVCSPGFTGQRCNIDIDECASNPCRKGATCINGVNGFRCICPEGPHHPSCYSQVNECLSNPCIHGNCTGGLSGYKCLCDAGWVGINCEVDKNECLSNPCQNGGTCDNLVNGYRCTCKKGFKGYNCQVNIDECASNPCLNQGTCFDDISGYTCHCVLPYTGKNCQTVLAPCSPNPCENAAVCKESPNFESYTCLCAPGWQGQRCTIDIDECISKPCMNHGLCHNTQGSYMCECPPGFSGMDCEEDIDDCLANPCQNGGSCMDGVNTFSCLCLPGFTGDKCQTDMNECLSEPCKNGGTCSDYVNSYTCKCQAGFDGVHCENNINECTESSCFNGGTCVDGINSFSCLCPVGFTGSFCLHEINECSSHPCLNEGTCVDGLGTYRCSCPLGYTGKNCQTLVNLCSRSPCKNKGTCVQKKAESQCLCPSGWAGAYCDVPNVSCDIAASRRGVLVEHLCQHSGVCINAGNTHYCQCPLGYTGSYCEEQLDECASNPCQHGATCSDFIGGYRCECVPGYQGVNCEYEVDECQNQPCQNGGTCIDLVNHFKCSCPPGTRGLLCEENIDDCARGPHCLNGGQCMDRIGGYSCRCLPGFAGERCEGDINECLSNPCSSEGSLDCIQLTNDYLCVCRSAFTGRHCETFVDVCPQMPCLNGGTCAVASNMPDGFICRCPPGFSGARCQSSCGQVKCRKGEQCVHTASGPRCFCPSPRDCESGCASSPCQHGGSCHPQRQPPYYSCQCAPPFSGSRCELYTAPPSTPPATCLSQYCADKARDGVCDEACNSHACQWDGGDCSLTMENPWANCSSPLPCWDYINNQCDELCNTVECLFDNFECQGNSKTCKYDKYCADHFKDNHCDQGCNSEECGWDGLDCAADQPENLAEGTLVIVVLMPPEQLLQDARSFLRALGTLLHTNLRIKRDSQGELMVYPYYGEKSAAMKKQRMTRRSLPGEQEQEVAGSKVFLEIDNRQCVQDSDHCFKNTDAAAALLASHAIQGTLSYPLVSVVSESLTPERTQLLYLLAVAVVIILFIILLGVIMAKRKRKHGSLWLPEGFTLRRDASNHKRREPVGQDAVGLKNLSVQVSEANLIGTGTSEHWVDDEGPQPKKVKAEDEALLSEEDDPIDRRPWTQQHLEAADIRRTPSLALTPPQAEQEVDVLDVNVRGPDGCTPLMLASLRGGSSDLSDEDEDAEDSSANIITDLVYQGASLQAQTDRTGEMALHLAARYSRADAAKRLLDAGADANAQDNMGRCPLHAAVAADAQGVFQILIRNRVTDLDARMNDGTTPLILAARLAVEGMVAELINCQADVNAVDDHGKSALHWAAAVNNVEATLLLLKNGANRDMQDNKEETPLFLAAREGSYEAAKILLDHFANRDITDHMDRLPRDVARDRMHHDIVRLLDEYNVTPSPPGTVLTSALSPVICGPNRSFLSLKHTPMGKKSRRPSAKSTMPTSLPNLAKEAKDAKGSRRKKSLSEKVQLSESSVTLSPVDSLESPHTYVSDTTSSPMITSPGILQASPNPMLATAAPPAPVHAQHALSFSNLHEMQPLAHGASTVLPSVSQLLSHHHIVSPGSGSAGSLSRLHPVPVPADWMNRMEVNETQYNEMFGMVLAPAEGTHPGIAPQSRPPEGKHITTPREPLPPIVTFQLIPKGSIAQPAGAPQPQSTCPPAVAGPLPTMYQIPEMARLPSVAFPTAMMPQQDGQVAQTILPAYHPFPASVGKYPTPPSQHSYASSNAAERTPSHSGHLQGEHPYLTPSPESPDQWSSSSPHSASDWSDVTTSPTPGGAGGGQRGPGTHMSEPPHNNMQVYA
Test [6] addresses Pro-neuregulin-1, membrane-bound isoform (Homo sapiens) (UniProt Q02297). Briefly: small molecules binding neuregulin-1 protein – biochemical, small-molecule microarray, fluorescence 635/667, psychiatric disease protein project, primary screen (AID 1075).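 Further: score combines 667 nm spot fluorescence with signal to noise.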 Particulars: NRG1 binding, 635 nm fluorescence, higher = more signal.
For test [7], the system named is Neuregulin-1 EGF-like domain. The test can be described thus: small molecules binding NRG1 EGF domain – biochemical, small-molecule microarray, 635 nm fluorescence, primary screen (AID 1081).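 Further: binding of the protein to compounds printed on small-molecule microarray slides.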 Particulars: higher = more signal.
Test [8] can be described thus: FRG1 expression reporter modulators in myotubes – cell-based, C2C12 myotubes, firefly/Renilla luciferase, luminescence, FRG1 inhibition for FSHD, primary screen (AID 1084). Particulars: FRG1 promoter luciferase, higher = more signal, called active from +8 up or from −8 down.
The nature of test [9]: small molecules captured by biotinylated probe aFST – biochemical, small-molecule microarray, fluorescence 635/667, stem cell growth factor project, primary screen (AID 1086).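 Further: score merges 667 nm fluorescence with signal-to-noise of each printed compound spot.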 Particulars: higher = more signal.
Test [10] can be described thus: binders of probe aHhip on microarray, primary screen, stem cell growth factor project, biochemical, small-molecule microarray, fluorescence 635/667 (AID 1087).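 Further: score merges spot fluorescence at 667nm with spot signal to noise ratio.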 Particulars: higher = more signal.
Test [11] concerns PRMT1 (protein arginine N-methyltransferase 1). The test can be described thus: small molecules binding arginine methyltransferase PRMT1 – biochemical, small-molecule microarray, 635 nm fluorescence, primary screen (AID 1088).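 Further: binding of Prmt1 protein to compounds spotted on small-molecule microarray slides.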 Conditions: higher = more signal.
Test [12] can be described thus: growth effects on S. cerevisiae YJM789 – YJM789 clinical isolate, OD600, 24 h, basal, primary screen (AID 1089).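 Further: growth of clinical yeast isolate S. cerevisiae YJM 789 seeded 1000 cells per well; test concentration not given here.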 Particulars: higher = more signal, called active from +8 up or from −8 down.
A short description of test [13]: S. pombe growth modifiers, basal conditions – strain 972, OD600, 24 h, no modulator, primary screen (AID 1090).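 Further: basal condition with compound alone and no growth modifier present; test concentration not given here.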 Conditions: S. pombe 972 growth, higher = more signal, called active from +8 up or from −8 down.
Test [14] in a line: budding yeast growth modifiers under rapamycin – strain BY4716, OD600, 96 h, primary screen (AID 1091). Further: test concentration not given here. Particulars: S. cerevisiae BY4716 + rapamycin, higher = more signal, called active from +8 up or from −8 down.
Test [15] addresses Torsin-1A-interacting protein 2 (Homo sapiens) (UniProt Q8NFQ8). The test can be described thus: small molecules binding lysate-expressed LULL1 – cell lysate, human LULL1 lysate, 635/667 nm fluorescence, primary screen (AID 1092).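 Further: probe is lysate of COS7 cells overexpressing human LULL1; score merges per-feature 667 nm fluorescence with signal-to-noise.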 Conditions: small-molecule microarray, hLULL1 lysate binding, 635 nm fluorescence; higher = more signal.
The nature of test [16]: optical density change of DRC41 E. coli – strain DRC41, OD650, 24 h, E. coli filamentation project, primary screen (AID 1093).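 Further: MC1000 strain lacking acrAB efflux and sulA so SOS filamentation is blocked; test concentration not given here.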 Conditions: E. coli DRC41 growth, higher = more signal, called active from +8 up or from −8 down.
A short description of test [17]: probe aLefty2 binding to arrayed compounds – biochemical, biotinylated probe, 635/667 nm fluorescence, primary screen (AID 1094).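 Further: score merges spot fluorescence near 667 nm with spot signal-to-noise ratio.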 Conditions: small-molecule microarray, higher = more signal.
Test [18] concerns Noggin (protein binding on small-molecule microarray). Briefly: small molecules binding Noggin protein – biochemical, 635/667 nm fluorescence, primary screen (AID 1095).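 Further: score merges 667 nm feature fluorescence with signal to noise over triplicate slides.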 Conditions: 635 nm fluorescence, higher = more signal.
Test [19] concerns the target Neurogenic locus notch homolog protein 3 (Homo sapiens) (UniProt Q9UM47). Briefly: small molecules binding NOTCH3 protein – biochemical, 635/667 nm fluorescence, primary screen (AID 1096). Particulars: small-molecule microarray, 635 nm fluorescence, higher = more signal.
Test [20] is described as follows: probe aEGFR binding to arrayed compounds – biochemical, biotinylated probe, 635/667 nm fluorescence, primary screen (AID 1097).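 Further: probe is a biotinylated anti-EGFR antibody binding compounds printed on slides; score combines fluorescence near 667 nm and signal to noise of each spot.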 Conditions: small-molecule microarray, higher = more signal.

Chain of Neurogenic locus notch homolog protein 3 (Homo sapiens) (Q9UM47 whole entry, looked up): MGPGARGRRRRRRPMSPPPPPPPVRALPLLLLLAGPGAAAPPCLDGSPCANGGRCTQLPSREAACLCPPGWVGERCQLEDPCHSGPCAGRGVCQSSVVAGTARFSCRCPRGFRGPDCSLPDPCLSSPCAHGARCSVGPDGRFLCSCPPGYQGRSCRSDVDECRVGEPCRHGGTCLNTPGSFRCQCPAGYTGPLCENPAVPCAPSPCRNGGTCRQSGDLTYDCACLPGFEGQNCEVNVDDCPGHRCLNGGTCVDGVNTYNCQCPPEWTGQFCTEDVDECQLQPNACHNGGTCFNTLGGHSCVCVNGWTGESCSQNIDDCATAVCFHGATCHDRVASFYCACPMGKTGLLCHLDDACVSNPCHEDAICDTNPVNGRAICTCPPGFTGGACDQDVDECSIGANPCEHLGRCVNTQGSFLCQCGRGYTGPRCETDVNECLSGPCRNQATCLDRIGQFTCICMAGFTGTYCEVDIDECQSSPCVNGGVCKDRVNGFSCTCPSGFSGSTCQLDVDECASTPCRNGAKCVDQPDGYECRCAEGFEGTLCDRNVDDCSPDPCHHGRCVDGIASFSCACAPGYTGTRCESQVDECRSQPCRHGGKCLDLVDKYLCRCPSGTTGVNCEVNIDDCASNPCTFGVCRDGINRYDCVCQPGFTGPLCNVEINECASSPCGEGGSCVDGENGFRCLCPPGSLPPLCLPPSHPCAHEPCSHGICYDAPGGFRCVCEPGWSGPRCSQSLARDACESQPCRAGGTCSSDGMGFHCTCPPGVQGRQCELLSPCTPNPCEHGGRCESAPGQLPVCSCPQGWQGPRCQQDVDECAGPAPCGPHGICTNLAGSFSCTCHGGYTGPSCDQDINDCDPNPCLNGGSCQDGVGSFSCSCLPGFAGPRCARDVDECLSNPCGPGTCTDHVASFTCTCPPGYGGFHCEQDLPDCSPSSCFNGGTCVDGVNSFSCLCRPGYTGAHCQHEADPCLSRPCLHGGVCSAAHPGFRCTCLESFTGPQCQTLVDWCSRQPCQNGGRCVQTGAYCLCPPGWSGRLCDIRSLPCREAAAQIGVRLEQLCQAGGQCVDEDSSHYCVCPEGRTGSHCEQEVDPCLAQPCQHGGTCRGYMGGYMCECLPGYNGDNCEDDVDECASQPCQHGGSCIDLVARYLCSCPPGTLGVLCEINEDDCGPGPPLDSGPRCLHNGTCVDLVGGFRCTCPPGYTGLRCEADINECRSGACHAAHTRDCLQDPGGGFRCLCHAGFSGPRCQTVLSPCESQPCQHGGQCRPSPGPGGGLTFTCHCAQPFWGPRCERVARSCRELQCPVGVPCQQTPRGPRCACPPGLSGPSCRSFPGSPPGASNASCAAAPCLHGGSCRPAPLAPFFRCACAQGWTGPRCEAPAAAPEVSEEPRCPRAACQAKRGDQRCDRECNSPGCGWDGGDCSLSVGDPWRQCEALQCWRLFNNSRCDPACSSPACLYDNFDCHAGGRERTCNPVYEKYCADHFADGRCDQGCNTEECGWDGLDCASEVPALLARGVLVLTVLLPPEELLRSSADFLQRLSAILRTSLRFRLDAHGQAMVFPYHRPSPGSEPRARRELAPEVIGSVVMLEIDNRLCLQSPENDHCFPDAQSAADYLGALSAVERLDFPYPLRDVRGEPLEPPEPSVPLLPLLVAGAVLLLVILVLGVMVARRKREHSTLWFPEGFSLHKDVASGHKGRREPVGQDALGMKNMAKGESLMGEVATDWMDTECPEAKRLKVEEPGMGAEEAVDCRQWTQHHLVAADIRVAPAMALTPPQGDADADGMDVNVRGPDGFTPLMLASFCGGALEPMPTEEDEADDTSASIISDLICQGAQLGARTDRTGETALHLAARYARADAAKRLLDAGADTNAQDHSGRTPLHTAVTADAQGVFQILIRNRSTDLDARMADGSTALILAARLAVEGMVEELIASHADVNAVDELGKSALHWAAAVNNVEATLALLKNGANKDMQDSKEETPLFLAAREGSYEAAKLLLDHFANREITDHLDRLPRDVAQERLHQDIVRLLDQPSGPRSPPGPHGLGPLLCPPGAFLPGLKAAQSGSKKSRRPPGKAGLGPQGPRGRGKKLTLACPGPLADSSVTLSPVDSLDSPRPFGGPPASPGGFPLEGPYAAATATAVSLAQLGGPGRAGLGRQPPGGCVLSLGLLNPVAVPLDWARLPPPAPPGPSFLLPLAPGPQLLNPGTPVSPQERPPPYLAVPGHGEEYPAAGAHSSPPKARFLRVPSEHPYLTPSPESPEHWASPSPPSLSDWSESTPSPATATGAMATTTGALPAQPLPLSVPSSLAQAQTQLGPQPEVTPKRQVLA

For `C=C(CCCC)C(=O)CC[C@H](OC(C)=O)c1ccccc1OCCO`, the composite z-score in test [1] is -0.327; in test [2], -0.0867; in test [3] it was -0.0471; in [4], 0.776; in test [5], 0.435; in test [6] it was 0.898. Moreover, the composite z-score is -0.0255 in test [7]; 0.167 in test [9]; -0.358 in test [10]; 1.19 in test [11]; 0.383 in [15]; -0.12 in test [17]. Further, the values for the composite z-score in test [18], in test [19] and in test [20] were 0.0384, 0.67 and -0.177, respectively. For the same molecule, the z-score is -0.881 (inactive) in [8]; 0.489 (inactive) in test [12]; -2.03 (inactive) in test [13]; -0.438 (inactive) in test [14]; 0.733 (inactive) in test [16].

As to `COC(=O)c1c(CC[C@@H](CO)NC(=O)N[C@@H](Cc2ccccc2)Cn2cc(-c3cncn3C)nn2)oc(C(C)=O)c1C(=O)OC`, the composite z-score in test [1] is -0.42; in [2], 0.259; in test [3], -0.129; in test [4], 0.716; in test [5] it was -0.451; in test [6] it was 1.67. Moreover, the composite z-score in [7] is 1.29; in test [9], 0.0625; in test [10], -0.0401; in test [11], 1.51; in test [15], 2.99; in test [17] it was -0.215. Further, the values for the composite z-score in test [18], in test [19] and in [20] were 0.801, 0.912 and -0.142, respectively. The z-score in [8] was 0.691 (inactive); in test [12] it was 0.268 (inactive); in test [13], -0.0536 (inactive); in test [14] it was -0.131 (inactive); in test [16], 0.916 (inactive).

For `CN(C)CCCCNC(=O)[C@H]1C[C@H]2C(=O)NCC(=O)N2[C@H]1c1cccc(OCCO)c1`, the composite z-score was -0.295 in test [1]; -0.0314 in test [2]; -0.155 in test [3]; -0.224 in test [4]; -0.342 in [5]; 0.401 in [6]. Moreover, the composite z-score was 1.19 in [7]; -0.324 in test [9]; -0.485 in test [10]; 0.826 in [11]; 1.6 in [15]; -0.121 in test [17]. For the same molecule, the composite z-score was 0.938 in test [18], 1.01 in test [19] and -0.3 in [20]. For the same molecule, the z-score was 0.836 (inactive) in test [8]; 0.259 (inactive) in [12]; 1.06 (inactive) in test [13]; -0.431 (inactive) in test [14]; 0.52 (inactive) in test [16].

Consider `CN(C)C(=O)[C@]1(Cc2ccccc2CN=[N+]=[N-])N=C(c2ccc(OCCCO)cc2)O[C@@H]1c1ccccc1N=[N+]=[N-]`, for which the composite z-score was determined as 0.168 in [1]; 0.142 in test [2]; 0.117 in [3]; 0.41 in test [4]; 1.49 in test [5]; 1.85 in test [6]. For the same molecule, the composite z-score was 1.22 in test [7]; 1.22 in test [9]; -0.264 in [10]; 1.48 in test [11]; 3.43 in test [15]; 0.0369 in [17]. Further, the figures for the composite z-score in test [18], in test [19] and in test [20] were 0.317, 0.618 and 0.0427, respectively. Moreover, the z-score was -1.04 (inactive) in [8]; -1.73 (inactive) in [12]; 0.498 (inactive) in test [13]; 12.9 (active) in test [14]; -0.0046 (inactive) in test [16].

Regarding `C#CCN([C@H](/C=C/C1CC1)[C@@H](O)Cc1ccccc1)[C@@H](Cc1ccccc1)C(=O)OC`, the composite z-score was 0.262 in test [1]; -0.134 in test [2]; -0.121 in test [3]; -0.363 in test [4]; -0.807 in test [5]; -0.458 in [6]. Besides, the composite z-score in test [7] is -0.706; in test [9] it was -0.0804; in test [10], -0.123; in test [11], 0.447; in [15] it was 0.126; in test [17], -0.128. Also, the values for the composite z-score in [18], in [19] and in [20] were 0.237, 0.606 and -0.198, respectively. Also, the z-score in test [8] is -1.67 (inactive); in test [12], -0.345 (inactive); in test [13], -0.825 (inactive); in test [14], 0.316 (inactive); in [16], 0.598 (inactive).

In the case of `CC(C)CNC(=O)[C@@H]1c2ccccc2C(=O)N(C(C)C)[C@H]1c1ccc(CO)cc1`, the composite z-score was 0.172 in test [1]; -0.0466 in test [2]; -0.138 in test [3]; -0.466 in test [4]; -0.811 in test [5]; -0.566 in [6]. Besides, the composite z-score in test [7] is 1.41; in test [9], -0.117; in test [10], -0.261; in [11], 0.12; in [15], 2.33; in test [17], -0.166. The results for the composite z-score in [18], in test [19] and in [20] were 0.126, 0.0151 and -0.246, respectively. Further, the z-score in [8] is -0.981 (inactive); in [12] it was -1.37 (inactive); in [13] it was 0.0396 (inactive); in [14], -0.421 (inactive); in [16], 0.794 (inactive).

With `COCCOC(=O)N1C(=O)[C@@]2(c3cc(C#CC4(O)CCCCCC4)ccc31)[C@H](C(=O)NC[C@H](O)c1ccccc1)[C@H]1C(=O)O[C@H](c3ccccc3)[C@H](c3ccccc3)N1[C@@H]2c1ccc(O)cc1`, the composite z-score was -0.0443 in [1]; 0.224 in [2]; -0.0193 in test [3]; 1 in test [4]; 0.496 in test [5]; 0.802 in test [6]. Besides, the composite z-score is 1.28 in test [7]; 0.153 in test [9]; 0.176 in test [10]; 1.48 in test [11]; 2.49 in test [15]; -0.0289 in [17]. The composite z-score was 0.3 in test [18], 0.871 in [19] and -0.0703 in test [20]. Besides, the z-score is -0.0865 (inactive) in [8]; 0.295 (inactive) in [12]; 0.956 (inactive) in test [13]; 0.927 (inactive) in [14]; 1.43 (inactive) in test [16].

On to `COC(=O)[C@@]1(Cc2ccc(F)cc2)[C@H]2c3cc(C(=O)N(C)C)n(CCN4CCOCC4)c3C[C@H]2CN1C(=O)c1ccccc1`, for which the composite z-score is 0.59 in [1]; -0.141 in [2]; 0.0141 in [3]; 0.58 in test [4]; 1.63 in [5]; 1.51 in [6]. In addition, the composite z-score in test [7] was 0.654; in test [9] it was 0.416; in [10], 0.664; in [11], 0.101; in [15], 2.5; in test [17], 0.246. The composite z-score in test [18] is -0.539; in test [19] it was 0.417; in [20], 0.865. In addition, the z-score in [8] was 1.56 (inactive); in test [12] it was 0.218 (inactive); in [13], 0.323 (inactive); in [14], 0.0727 (inactive); in [16], 0.176 (inactive).

For `C=CCC(OC(C)=O)[C@@H]1[C@@H](N(Cc2ccc(-c3ccccc3)cc2)C(=O)c2cccc3ccccc23)c2cc(OCCCO)ccc2N1C(=O)c1ccc2ccccc2c1` (stereo not given in full), the composite z-score in [1] was -0.254; in test [2] it was -0.0509; in [3] it was -0.0973; in test [4] it was 0.246; in test [5], 0.045; in test [6], -0.179. Moreover, the composite z-score is -0.172 in test [7]; 0.277 in test [9]; -0.0672 in [10]; 0.189 in test [11]; 0.813 in test [15]; 0.0802 in test [17]. The composite z-score in [18] is -0.106; in [19], -0.0403; in test [20], -0.136. The z-score is -0.891 (inactive) in test [8]; -0.521 (inactive) in [12]; -0.328 (inactive) in test [13]; -0.569 (inactive) in test [14]; -0.584 (inactive) in test [16].
